# MPTP block: inhibitors of mitochondrial permeability transition pore; isolated mouse mitochondria, Ca2+ swelling absorbance, 30 min; inhibition, % at 10 µM; 1.4% of 360,000 active;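 active means inhibition of 50% or more, scaled per plate between neutral and stimulator controls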;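 further: 0% = DMSO wells given calcium and 100% = 1 mM EGTA wells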
# dFosB activator: activators of mouse delta FosB homodimer; P13346; AID 493131; purified delta FosB, TAMRA-CDK5 oligo fluorescence polarization; percent of positive-control signal above neutral wells; activation, % at 25 µM; 0.99% of 340,000 active;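 active means mean activation above about 17%, with every replicate also reaching it, limit read from the data, passing the limit was not always enough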
# Target sequence (P13346 whole entry, looked up): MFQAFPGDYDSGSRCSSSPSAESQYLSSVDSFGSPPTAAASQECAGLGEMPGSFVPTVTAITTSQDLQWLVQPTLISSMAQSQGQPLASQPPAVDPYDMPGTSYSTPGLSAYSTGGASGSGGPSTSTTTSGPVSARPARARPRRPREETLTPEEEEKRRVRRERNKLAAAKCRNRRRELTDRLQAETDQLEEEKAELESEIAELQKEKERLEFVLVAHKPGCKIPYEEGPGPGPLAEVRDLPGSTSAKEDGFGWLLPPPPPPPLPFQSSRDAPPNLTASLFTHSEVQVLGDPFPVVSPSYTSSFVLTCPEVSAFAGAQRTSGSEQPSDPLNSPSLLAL
# HSF1 activator: increases HSF-1 driven luciferase reporter signal. NIH3T3-HGL HSF-1 luciferase reporter, MG132, 8 h; 100% = twice DMSO control signal. activation, % at 9 µM. 1.7% of 300,000 active;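 active means mean replicate activation of at least 50% with a set share of replicates each reaching 50%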;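 further: 0% = median of the neutral control wells and 100% = twice that signal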
# HSP90 inh: inhibitors of HSP90 luciferase refolding in rabbit reticulocyte lysate; AID 1789; 0.91% of 290,000 active; luciferase refolding luminescence, 3 h; inhibition, % at 5.6 µM;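 active means inhibition above the screen-wide mean plus 3 SD, computed separately per campaign, cut at about 16% in these data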;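 further: 0% = DMSO wells and 100% = 60 µM geldanamycin wells; inhibitors lower the luminescence because luciferase stays unfolded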
# HSF1 inh: HSF1 inhibition | NIH3T3-HGL HSE-luciferase, MG132-induced, luminescence 8 h; hits give low values | activity change, negative = inhibition, % at 7.5 µM (by protocol) | 0.77% of 300,000 active;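 active means more than half of replicate wells show activity change below -50%, luminescence cut by over half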;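 further: luciferase reports HSF-1 transcriptional activity via heat shock element; 0% = median of DMSO wells and -100% = zero luminescence signal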
# Platelet DG rel: modulates dense granule release in human platelets | 0.22% of 300,000 active | human platelet-rich plasma, SFLLRN dense granule ATP release, luminescence | inhibition, %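 (compounds screened at 7.5 µM in platelet-rich plasma)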;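 active means mean replicate score, as percent of positive control, at or above 50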
# Numbers without * were called inactive; ? = inconclusive; nt = not tested or not shown; ! = not active in a repeat. Hits are enriched below; roughly 4.9% of the tested compounds scored in any of these assays.
SMILES,MPTP block,dFosB activator,HSF1 activator,HSP90 inh,HSF1 inh,Platelet DG rel
COC(=O)c1sc(S(=O)(=O)NCCC(=O)O)c(C(=O)OC)c1C,-1,-8,-6,2,7,-26
CCOc1ccc(NC(=O)C2CCCN(S(=O)(=O)c3ccc4[nH]c(=O)ccc4c3)C2)cc1 (stereo not drawn),-2,15,4,1,3,3
Cc1ccc(NC(=O)Cn2nnc(C(=O)Nc3ccc(F)c(Cl)c3)c2N)cc1,0,?,2,-2,1,1
COC(=O)Cc1ccc(NC(=S)N2CCN(CCO)CC2)cc1,1,-7,4,nt,1,10
CCCCOc1ccc(C(=O)N/N=C/c2cn[nH]c2-c2ccc(OC)c(OC)c2)cc1,-20,?,54*,1,17,-13
Cc1ccc(N(CC2=NCCN2)c2cccc(O)c2)cc1,-3,-13,-75,-1,-72*!,10
CC(c1ccc(F)cc1)n1c(Cn2ncc3ccccc3c2=O)n[nH]c1=S (stereo not drawn),0,-2,66*,0,35,-7
CCC(/C=C1\Sc2ccc(OC)cc2N1CC)=C\c1sc2ccc(OC)cc2[n+]1CCCS(=O)(=O)[O-],7,134*,2,1,-3,12
Nn1cnnc1N/N=C/c1cccc(Cl)c1Cl,1,-8,?,-2,29,-5
O=C(CCl)c1ccc2c(c1)CCN2C(=O)C1CCCCC1,-4,-17,71*,-1,52,7
CC(/C=N\NC(=O)c1cc(C)oc1C)=C\c1ccccc1,8,-2,-55,-3,-52*,-3
CCOC(=O)c1ccc(N2Cc3ccccc3C2=NC(=O)c2cccc([N+](=O)[O-])c2)cc1,3,-11,68*,nt,30,6
CCCCNC(=O)c1nc(-c2ccccc2)oc1-c1ccc(Cl)cc1,20,nt,nt,nt,nt,nt
Cc1ccc(CN(C)C(=O)CCc2nc3sc4c(c3c(=O)[nH]2)CCCC4)o1,0,-6,27,0,13,1
Nc1nnc(Sc2ccc(Cl)cc2[N+](=O)[O-])s1,0,4,14,2,8,-4
S=c1[nH]nc(-c2cc(-c3ccccc3)n[nH]2)n1/N=C/C(Br)=C/c1ccccc1,6,nt,104*,0,99,-28
Cn1c(-c2sc3cc(C(F)(F)F)cnc3c2-c2cccnc2)n[nH]c1=S,-2,-10,-88,-3,-85*,18
CS(=O)(=O)N1N=C(c2ccc(Br)cc2)CC1c1cccs1 (stereo not drawn),-6,-12,52*,0,28,10
CN(C)c1nc(NC(C)(C)C)nc(SCC(=O)Nc2ccccc2)n1,2,-14,66*,-2,22,1
CCOc1ccc(NC(=O)CC2C(=O)N(c3ccc(OC)cc3)C(=S)N2Cc2ccccn2)cc1 (stereo not drawn),1,-4,-2,-2,1,-4
CCOC(=O)c1cccc(-n2c(-c3ccc(OC)cc3)nc3nc4ccccc4nc32)c1,nt,nt,1,-5,-5,-9
CCC(=O)N1CCN(c2ccccc2NC(=O)c2ccc([N+](=O)[O-])o2)CC1,-2,-7,22,-2,25,-6
Cc1ccccc1N1CCN(S(=O)(=O)Cc2ccccc2)CC1,0,-11,52*,2,19,3
CC(C)CC1C(=O)N(Cc2cn(CCC3OCCO3)nn2)CCS(=O)(=O)N1Cc1ccc(-c2cccc(N(C)C)c2)cc1 (stereo not drawn),1,nt,nt,nt,nt,nt
C[N+](C)(C)CCN1CCc2ccccc21,0,nt,nt,nt,nt,nt
SMILES,MPTP block,dFosB activator,HSF1 activator,HSP90 inh,HSF1 inh,Platelet DG rel
Cc1ccc(C)c(N2N=C(C(=O)N(CC(C)C)c3c(N)n(Cc4ccccc4)c(=O)[nH]c3=O)CCC2=O)c1,-1,-10,2,-4,-1,-2
c1ccc(Cn2nnnc2C(c2cccs2)N2CCc3ccccc3C2)cc1 (stereo not drawn),1,0,177*,6,135,-8
CCOc1ccc(CNCCCSc2ncccn2)cc1OC,0,1,-74,-2,-68*,-2
C=CCNc1nc(C(=O)OCC(=O)Nc2c(Cl)cccc2C(F)(F)F)cs1,0,-2,5,nt,-1,1
CCc1cc(C(=O)NCC(C)(C)N2CCOCC2)sc1C,-2,-3,-76,nt,-68*,-8
COC(=O)c1ccc(NC(=O)c2snnc2-c2ccccc2)cc1,0,-11,7,-1,2,-2
CCOc1ccccc1N1CCN(C(=O)Nc2ccc(Cl)c(Cl)c2)CC1,nt,nt,1,-1,-1,5
O=C(COC(=O)c1ccc(Cl)nc1)c1ccc2c(c1)OCCO2,0,-9,65*,5,41,-2
Nc1cccc(/C=C/C(=O)O)c1,1,2,-70,5,-58*,0
CCN(CC)C(=O)Cn1nc(-c2ccncc2)nc1SCC(=O)Nc1ccc(OC)cc1,0,2,58*,-2,24,-2
CC(=O)c1ccc(S(=O)(=O)N2CCC(c3nc4ccccc4[nH]3)CC2)cc1,1,-9,-18,1,-13,0
COc1n[nH]c(C(=O)Nc2nc3ccccc3s2)c1[N+](=O)[O-],5,1,-69,-4,-65*,4
CCCCOc1ccc(CSc2ncn[nH]2)cc1,6,0,86*,1,31,-8
COc1ccc(NC(=O)/C(=C\c2ccc(OC)c(OC)c2)NC(=O)c2ccco2)cc1,-2,-1,-1,0,-7,-3
COc1ccccc1-n1ccnc(SCC(=O)NCc2ccccc2)c1=O,0,-4,-66,nt,-55*,-8
CCOc1ccc(C2C(C#N)=C(N)SC(N)=C2C#N)cc1OCC,6,-11,3,nt,-1,0
COC(=O)c1ccccc1NC(=O)CSc1nnc(C(CO)NC(=O)c2ccccc2Cl)n1C (stereo not drawn),-2,5,-5,2,-1,10
O=C(Nc1ccc2c(c1)OCO2)c1cc(C2CCCN(C(=O)CCc3ccccc3)C2)on1 (stereo not drawn),-1,nt,nt,nt,nt,nt
CC(=O)c1cccc(NC(=O)N2CCC(NC(=O)c3ccco3)CC2)c1,-1,-5,8,0,4,2
O=C(CN1CCN(C(=O)c2ccc(-c3nc4ccccc4s3)o2)CC1)Nc1ccc(F)cc1,2,-30,nt,nt,nt,nt
CC(C)N1CCc2c(sc(NC(=O)c3ccc(C(=O)c4ccccc4)cc3)c2C(N)=O)C1,1,29*,-14,-3,-4,-10
O=C(Cn1nnc(-c2ccncc2)n1)N1CCc2ccccc21,-2,4,-8,2,6,13
CCOC(=O)c1c2c(n(Cc3ccccc3)c1C)C(=O)C(=O)c1ccccc1-2,4,-1,99*,nt,99*,nt
CCN(CC)c1ccc(/C=N/NC(=O)OC(C)(C)C)cc1,8,-6,60*,-1,20,-3
COc1ccc(-c2cc3cccc(OC)c3oc2=O)cc1,0,-19,26,14,-6,29
COc1ccc(C2c3cc(OC)c(OC)cc3CC3C(=O)OCC32)cc1OC (stereo not drawn),1,-7,nt,nt,nt,nt
COc1cc2sc3ccc(C#CC4(O)CCCCC4)cc3c(=O)c2cc1OC,-1,4,-59,nt,-59*,56*
Cc1ccc(/C=C2/CCc3c([nH]c4ccccc34)C2=O)cc1,-1,-8,19,-1,13,7
CC(C)(C)c1ccc2c(c1)OC(C(=O)N/N=C\c1ccncc1)CO2 (stereo not drawn),33,-5,-2,5,2,-7
Cc1c(C(=O)C(=O)NCCC2=CCCCC2)c2ccccc2n1C,0,-13,16,2,13,-9
